# According to PubChem BioAssay (NCI):
# About 83,000 compounds went through this panel and 20% of them were active in at least one assay; those are over-represented in the sample as a whole.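 96-well plates, one dose, 48 hours. Percent growth reported; active if below 10.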 Activity calls are given as the source filed them.
# System: NCI-H322M lung
# Assay: NCI-60 one-dose screen, 48 h (100 = growth as untreated, 0 = no growth, -100 = all killed)
# Settings: 10 µM unless noted
row,SMILES,growth
1,CCCCCSB(SCCCCC)c1ccccc1,103% (inactive)
2,c1ccc(CNc2ccc3nc(CCC4CCCCC4)[nH]c3c2)cc1,86.7% (inactive)
3,S=c1ssnc1-c1cccs1,94.5% (inactive)
4,O=C(/C=C/c1ccc(Br)cc1)c1ccc(-n2cc(CN3CCN(c4cc5c(cc4F)c(=O)c(C(=O)O)cn5C4CC4)CC3)nn2)cc1,87.1% (inactive)
5,COc1ccc(Cc2cnc(NC(=O)c3sc4ccccc4c3Cl)s2)cc1,50.8% (inactive)
6,N#C/C(=C\c1ccc(Cl)cc1Cl)C(=O)Nc1ncc(Cc2ccc(Cl)c(Cl)c2)s1,76.4% (inactive)
7,N#Cc1c(-c2cccc([N+](=O)[O-])c2)cc(-c2ccc(Nc3nc(Nc4ccc(F)cc4)nc(Nc4ccc(F)cc4)n3)cc2)nc1N,97.9% (inactive)
8,O=C(CCCCCCN1CC(=O)N2[C@@H](c3ccc(Cl)cc3)c3[nH]c4ccccc4c3C[C@H]2C1=O)NO,70.3% (inactive)
9,CCCCCCCCn1ccc2cc(NC(=O)Cn3cc(CN4CCC(C)CC4)nn3)ccc21,28.6% (inactive)
10,CCCC(O)Cn1ncc(C(=O)OCC)c1NC(=O)NCc1cccc(F)c1 (stereo not given),93% (inactive)
11,COc1cc2c3c(c1O)-c1ccccc1[C@@H]1OC(=O)N(CC2)[C@H]31,113% (inactive)
12,C/C(=C(/c1ccc(Cl)cc1)c1ccc(OCCCN(C)C)cc1)c1ccc(Cl)cc1,85.9% (inactive)
13,Cc1cc(C(=O)Nc2cc(Nc3ncccc3-c3ncnc4nc[nH]c34)ccc2F)cc(C(F)(F)F)c1,106% (inactive)
14,CCOC(=O)NN1CC(O)=C(c2nc(-c3ccc(Br)cc3)cs2)C1=N,112% (inactive)
15,O=C1C(Cl)=C(NCCN2CCOCC2)C(=O)c2ncccc21,1.09% (active)
16,O=C(Nc1ccc(F)cc1)Nc1ccccc1CNc1nc(Nc2ccc(OCCN3CCCC3)cc2)ncc1Cl,89.1% (inactive)
17,C[C@H]1[C@H](C)CC[C@]2(C(=O)O)CC[C@]3(C)C(=CC[C@@H]4[C@@]5(C)C[C@@H](Cc6cn([C@@H]7O[C@H](CO)[C@@H](O)[C@H](O)[C@H]7O)nn6)[C@H](O)C(C)(C)[C@@H]5CC[C@]43C)[C@H]12,102% (inactive)
18,COC(=O)c1ccc2c(c1)c1c(C)c3ccncc3c(C)c1n2C,33.6% (inactive)
19,COc1cc(C(=O)c2c(-c3ccccc3)oc3c(OC)cccc23)cc(OC)c1O,56.2% (inactive)
20,C=C1C(=O)O[C@H]2[C@H]1CC/C(CNC(=O)c1cc3ccccc3[nH]1)=C\CC[C@@]1(C)O[C@@H]21,63.8% (inactive)

row,SMILES,growth
1,O=P(O)(O)OCC1OC(n2cnc3c(NCc4ccccc4)ncnc32)C(O)C1O (stereo not given),33.6% (inactive)
2,CCN(CC)CCCNCc1cc(-c2ccccc2)nc2cc(Cl)ccc12,75.5% (inactive)
3,COc1cc2nc(Nc3cccc(F)c3)nc(Nc3cc(C)[nH]n3)c2cc1OC,-100% [20 µM] (active)
4,CCC/C(=N\NC(N)=O)C(OC)OC,109% (inactive)
5,O=C1c2cc3c(cc2-c2c1c1ccc(Cl)cc1c(=O)n2C[C@H](O)CO)OCO3,-14.3% (active)
6,CCSC1=CC(=O)c2ccccc2C1=O,94.6% (inactive)
7,COc1cc(-c2nc3occn3c2-c2ccnc(NCCCNS(=O)(=O)c3ccccc3)n2)ccc1F,78.3% (inactive)
8,COC1=CC(c2ccc[nH]2)=N/C1=C\c1[nH]c(C)c(CC(=O)OCc2ccccc2)c1C,25.9% (inactive)
9,O=C(CSc1nnc2sc(Nc3cccc(Cl)c3)nn12)c1ccc(F)cc1,91.5% (inactive)
10,COc1ccc(C2=Nc3c(N)ncnc3NC(c3cccc(Nc4ccnc5cc(C(F)(F)F)ccc45)c3)C2)cc1 (stereo not given),81.3% (inactive)
11,Nc1c(C(=O)Nc2cccc3ncccc23)sc2nc3c(cc12)C(=O)CCC3,62.2% (inactive)
12,C#CCn1cnc2c(Nc3cccc(NC(=O)CCl)c3)ncnc21,81.1% (inactive)
13,COc1cc2oc(-c3cccc(NC(=O)c4ccc5c(c4)OCO5)c3)cc(=O)c2c(OC)c1OC,43.5% (inactive)
14,CCOC(=O)CSc1nc2sc3c(c2c(=O)n1-c1ccc([N+](=O)[O-])cc1)CCCCC3,77.2% (inactive)
15,Cn1cc(-c2nn3cc(-c4ccccc4)nc3s2)c2ccccc21,71% (inactive)
16,C=C1C(=O)O[C@H]2[C@H]1CC/C(COC(=O)NCCCCCCCCNC(=O)OC/C1=C/CC[C@@]3(C)O[C@H]3[C@H]3OC(=O)C(=C)[C@@H]3CC1)=C\CC[C@@]1(C)O[C@@H]21,-26.4% (active)
17,Oc1c(I)cc(-c2nc3ccccc3s2)cc1CN(Cc1ccccn1)Cc1ccccn1,15.9% (inactive)
18,Cc1ncc(C(=O)Nc2ccc(CN3CCN(C)CC3)c(C(F)(F)F)c2)cc1C#Cc1cnc(N)c2ccncc12,-32.5% (active)
19,O=C1/C(=C/c2ccc(C(F)(F)F)cc2)COc2ccc(O)c(O)c21,50.2% (inactive)
20,O=C1N[C@@H]2[C@@H](O)[C@@H](O)[C@H](O)C[C@H]2c2cc3c(c(O)c21)OCCO3,-24.3% (active)
